Consider seven molecules from PubChem BioAssay (EPA / NIEHS).

A short description of assay [1]: ATG_CMV_CIS: Attagene CIS-FACTORIAL HepG2 Assay for human CMV (Internal Marker) (AID 2282928).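 Further: endpoint acts as a background internal control marker rather than a target.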 The note with it: HepG2 CMV promoter reporter, transcription factor profiling; actives raise or lower the signal. Summed up:
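Reporter transcripts from transfected HepG2 cells are isolated after 24 h of chemical dosing, reverse-transcribed and amplified. Fragments labeled with 6-FAM are cut with HpaI and quantified by capillary electrophoresis; DMSO defines baseline.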

A short description of assay [2]: ATG_ISRE_CIS: Attagene CIS-FACTORIAL HepG2 Assay for human Interferon Regulatory Factor 1 (IRF1) binding to an Interferon-Stimulated Response Element (ISRE) (AID 2282948). The note with it: HepG2 ISRE cis-reporter (Attagene), mRNA transcription readout; actives raise or lower the signal. The gist of the method: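 Uses HepG2 liver cells transfected with cis-regulated reporters and measures mRNA 24 h post-dosing through RT-PCR, primer-extension labelling and capillary electrophoresis, with DMSO as negative control.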

Assay [3] in a line: ATG_M_32_CIS: Attagene CIS-FACTORIAL HepG2 Assay for M32 Transcription Factor (Internal Marker) (AID 2282949).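 Further: background control marker of the multiplexed CIS panel rather than a real target.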 Particulars: HepG2 Attagene cis-factorial M32 reporter, mRNA; actives raise or lower the signal. Summed up:
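Transient MRTU transfection of HepG2; 24 h compound treatment; TriZol RNA, oligo(dT) RT, reporter PCR, 6-FAM primer extension, HpaI cut, CE. Gain/loss of signal vs DMSO.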

The target in assay [4] is Hepatocyte nuclear factor 6 (Homo sapiens) (UniProt Q9UBC0). The experiment in a line: ATG_HNF6_CIS: Attagene CIS-FACTORIAL HepG2 Assay for human Hepatocyte Nuclear Factor 6 (HNF6) (AID 2282952). The note with it: HepG2 Attagene cis-factorial HNF6 reporter transcription; actives raise or lower the signal. Summed up: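 Activity values derive from bidirectional fitting against DMSO of reporter mRNA levels, measured by capillary electrophoresis of labelled RT-PCR products from HepG2 cells exposed 24 h.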

The target in assay [5] is Heat shock factor protein 1 (Homo sapiens) (UniProt Q00613). The assay can be described thus: ATG_HSE_CIS: Attagene CIS-FACTORIAL HepG2 Assay for human Heat Shock Transcription Factor 1 (HSE) (AID 2282953). Particulars: HepG2 HSE cis-reporter, Attagene RNA transcription; actives raise or lower the signal. The gist of the method:
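HepG2 cells transiently transfected with multiple reporter transcription units under cis-regulatory promoter control, measuring endogenous transcription factor activity. After 24 h chemical exposure, reporter mRNA quantified by RT-PCR, fluorescent labelling, HpaI digestion and capillary electrophoresis; bidirectional fit versus DMSO.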

A short description of assay [6]: ATG_RORE_CIS: Attagene CIS-FACTORIAL HepG2 Assay for human RAR-related Orphan Receptor Element (RORE) (AID 2282959). Particulars: HepG2 Attagene cis-factorial RORE reporter, mRNA; actives raise or lower the signal. The gist of the method: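 Transfect HepG2 with MRTUs; treat 24 h; extract RNA; RT with oligo(dT); PCR with reporter-specific primers; 6-FAM primer extension; HpaI digest 2 h at 37 C; capillary electrophoresis. Fit vs DMSO, bidirectional.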

Assay [7] addresses Signal transducer and activator of transcription 3 (Homo sapiens) (UniProt P40763). The assay can be described thus: ATG_STAT3_CIS: Attagene CIS-FACTORIAL HepG2 Assay for human Signal Transducer and Activator of Transcription 3 (STAT3) (AID 2282963). The note with it: HepG2, Attagene cis-factorial STAT3 reporter transcription; actives raise or lower the signal. Summed up: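 Cis-factorial format: endogenous transcription factors in HepG2 drive transfected reporter units. After 24 h treatment, reporter RNA was reverse-transcribed, amplified, FAM-labelled and HpaI-digested before CE analysis; activity scored in both directions against DMSO.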

Assay [8] in a line: ATG_TA_CIS: Attagene CIS-FACTORIAL HepG2 Assay for human TA Basal Promoter (AID 2282964). The note with it: HepG2 Attagene CIS-factorial TA basal promoter reporter; actives raise or lower the signal. Summed up: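 HepG2 cells transiently transfected with multiplexed cis-promoter reporter units, dosed 24 h. Reporter mRNA measured by RT-PCR, 6-FAM labelling, HpaI digestion and capillary electrophoresis; bidirectional fit versus DMSO baseline, serving as background control.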

Assay [9] is described as follows: ATG_TCF_b_cat_CIS: Attagene CIS-FACTORIAL HepG2 Assay for human T-Cell-Factor with beta-catenin (TCF/b-cat) (AID 2282965). Particulars: HepG2 TCF/beta-catenin cis-reporter transcription, actives raise or lower the signal. The gist of the method:
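Measured: reporter mRNA in HepG2 transiently transfected with cis-promoter reporter units, 24 h after chemical addition. Fitting was bidirectional, DMSO as negative control.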

Assay [10] in a line: ATG_TAL_CIS: Attagene CIS-FACTORIAL HepG2 Assay for human TAL Basal Promoter (AID 2282966).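 Further: background control endpoint measuring basal TAL promoter reporter mRNA not a specific factor.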 Particulars: HepG2 Attagene cis-factorial TAL promoter reporter; actives raise or lower the signal. The gist of the method: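 Transiently transfected HepG2 (cis-regulated reporter units), 24 h treatment, mRNA read by fluorescent CE after RT-PCR; bidirectional fit, DMSO baseline.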
Assay [11] is described as follows: ATG_TGFb_CIS: Attagene CIS-FACTORIAL HepG2 Assay for human Transforming Growth Factor (TGF) (AID 2282967). Particulars: HepG2 Attagene CIS TGFb reporter, mRNA transcription; actives raise or lower the signal. The gist of the method: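 HepG2 cells transiently transfected with cis-promoter-driven multiplexed reporter units; 24 h compound exposure. Reporter mRNA measured by RT-PCR, 6-FAM labeling, HpaI digestion and capillary electrophoresis; bidirectional fit versus DMSO baseline.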

The target in assay [12] is X-box-binding protein 1 (Homo sapiens) (UniProt P17861). The assay can be described thus: ATG_Xbp1_CIS: Attagene CIS-FACTORIAL HepG2 Assay for human X-box Binding Protein 1 (XBP1) (AID 2282972). The note with it: HepG2 XBP1 cis-element reporter, Attagene multiplex; actives raise or lower the signal. The gist of the method:
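Changes in reporter transcript abundance, read by RT-PCR and capillary electrophoresis, reflect endogenous transcription factor activity. Transfected HepG2 cells received compound for 24 hours; DMSO defined baseline for bidirectional analysis.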

Assay [13] concerns the target Transcriptional activator Myb (Homo sapiens) (UniProt P10242). The experiment in a line: ATG_Myb_CIS: Attagene CIS-FACTORIAL HepG2 Assay for human Myeloblastosis (Myb) Proto-Oncogene Transcription Factor (AID 2282986). Particulars: HepG2 Attagene CIS-FACTORIAL Myb reporter transcription; actives raise or lower the signal. The gist of the method:
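Using HepG2 liver cells bearing transiently transfected cis-promoter reporter constructs, the assay measures induction or loss of reporter mRNA after 24 hours of dosing. Detection used fluorescently labeled RT-PCR products separated by capillary electrophoresis.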

The target in assay [14] is Nuclear respiratory factor 1 (Homo sapiens) (UniProt Q16656). The assay can be described thus: ATG_NRF1_CIS: Attagene CIS-FACTORIAL HepG2 Assay for human Nuclear Respiratory Factor 1 (NRF1) Orphan Gene (AID 2282987). The note with it: HepG2 NRF1 cis-element reporter, Attagene multiplex; actives raise or lower the signal. Summed up:
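Reporter mRNA induction or loss in HepG2 cells after 24 h dosing; cis-regulated reporter constructs report endogenous transcription-factor activity. Quantified by RT-PCR/capillary electrophoresis fluorescence, DMSO-referenced.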

Assay [15] addresses Myc proto-oncogene protein (Homo sapiens) (UniProt P01106). The experiment in a line: ATG_Myc_CIS: Attagene CIS-FACTORIAL HepG2 Assay for human Myelocytomatosis (Myc) Proto-Oncogene Transcription Factor (AID 2282990). The note with it: HepG2, Attagene cis-reporter transcription factor activity; actives raise or lower the signal. Summed up: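 Cells of the HepG2 human liver line bear multiple cis-driven reporter transcription units. Reporter mRNA after 24 h exposure is reverse-transcribed, amplified, labelled and resolved by capillary electrophoresis, with gain- or loss-of-signal fitting relative to DMSO.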

Assay [16] is described as follows: ATG_NRF2_ARE_CIS: Attagene CIS-FACTORIAL HepG2 Assay for human Nuclear Factor Erythroid 2 Related Factor 2 (NFR2) response to Antioxidant Response Elements (ARE) (AID 2282992). The note with it: HepG2 Attagene ARE/NRF2 reporter, transcription factor activity; actives raise or lower the signal. Summed up: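 Using transiently transfected HepG2 cells exposed for 24 h, reporter mRNA levels were determined by RT-PCR with fluorescent primer extension and capillary electrophoresis, analysed for gain or loss of signal against DMSO.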

Assay [17] is described as follows: ATG_Oct_MLP_CIS: Attagene CIS-FACTORIAL HepG2 Assay for human Octamer-Binding Transcription Factor (Oct) (AID 2282993). Particulars: HepG2 Attagene cis-factorial Oct reporter, mRNA; actives raise or lower the signal. The gist of the method:
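HepG2 cells transiently transfected with cis-promoter-driven multiplexed reporter transcription units, dosed for 24 h. Reporter mRNA quantified by RT-PCR, fluorescent labelling, HpaI digestion and capillary electrophoresis; bidirectional fits versus DMSO baseline.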

Assay [18] can be described thus: ATG_VDRE_CIS: Attagene CIS-FACTORIAL HepG2 Assay for human Vitamin D Receptor Element (VDRE) (AID 2282968). Particulars: HepG2 VDRE cis-reporter transcription, actives raise or lower the signal. The gist of the method:
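Measures endogenous factor activity through cis-element-driven reporter transcripts in transiently transfected HepG2. Cells are treated 24 h; reporter mRNA is quantified by RT-PCR and capillary electrophoresis; fitting is bidirectional.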

A short description of assay [19]: ATG_NF_kB_CIS: Attagene CIS-FACTORIAL HepG2 Assay for human Nuclear Factor Kappa B (NF-kB) (AID 2282991). Particulars: HepG2 Attagene cis-factorial NF-kB reporter mRNA; actives raise or lower the signal. The gist of the method:
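DMSO served as negative control and baseline for bidirectional curve fitting. Transiently transfected HepG2 cells were dosed for 24 h, then reporter transcripts were measured by RT-PCR with capillary electrophoresis detection.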

The target of assay [20] is Cellular tumor antigen p53 (Homo sapiens) (UniProt P04637). The experiment in a line: ATG_p53_CIS: Attagene CIS-FACTORIAL HepG2 Assay for human p53 Transcription Factor (AID 2282994). Particulars: HepG2 p53 cis-element reporter, Attagene mRNA; actives raise or lower the signal. Summed up: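 In HepG2 cells, reporter transcription units under cis-regulatory promoters were transiently introduced. Following 24 h treatment, RNA was processed to labelled, digested cDNA fragments read by capillary electrophoresis; fitting was bidirectional versus DMSO.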

Calls of active or inactive are those of the source. How the source made its calls: active means hit-call score of the fitted dose curve at least 0.9, where 1 is the maximum; inactive means score below 0.9.

Hepatocyte nuclear factor 6 (Homo sapiens), sequence (Q9UBC0 whole entry, looked up): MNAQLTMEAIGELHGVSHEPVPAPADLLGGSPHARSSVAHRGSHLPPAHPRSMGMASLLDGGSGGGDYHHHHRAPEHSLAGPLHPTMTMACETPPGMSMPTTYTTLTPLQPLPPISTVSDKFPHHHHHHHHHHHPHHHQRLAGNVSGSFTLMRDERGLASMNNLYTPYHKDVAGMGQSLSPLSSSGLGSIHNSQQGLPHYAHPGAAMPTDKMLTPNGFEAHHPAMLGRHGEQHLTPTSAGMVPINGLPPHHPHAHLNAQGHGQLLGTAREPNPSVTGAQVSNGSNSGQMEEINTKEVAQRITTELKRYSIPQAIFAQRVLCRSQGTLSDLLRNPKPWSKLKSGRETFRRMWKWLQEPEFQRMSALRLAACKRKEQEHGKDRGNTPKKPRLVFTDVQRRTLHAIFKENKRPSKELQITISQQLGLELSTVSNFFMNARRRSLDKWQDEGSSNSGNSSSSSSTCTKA
Cellular tumor antigen p53 (Homo sapiens), sequence (P04637 whole entry, looked up, the tested form may be a part): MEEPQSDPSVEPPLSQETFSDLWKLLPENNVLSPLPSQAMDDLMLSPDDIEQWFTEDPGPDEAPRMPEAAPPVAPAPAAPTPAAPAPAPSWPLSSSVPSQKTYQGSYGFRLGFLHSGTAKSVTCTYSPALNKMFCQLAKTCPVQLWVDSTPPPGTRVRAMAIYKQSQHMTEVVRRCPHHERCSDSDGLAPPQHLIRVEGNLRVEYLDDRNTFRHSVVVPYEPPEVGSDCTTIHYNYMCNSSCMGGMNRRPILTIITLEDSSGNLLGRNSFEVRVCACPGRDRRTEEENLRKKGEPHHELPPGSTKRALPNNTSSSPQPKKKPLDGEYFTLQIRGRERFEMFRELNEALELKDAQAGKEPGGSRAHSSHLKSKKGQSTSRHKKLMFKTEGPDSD
Myc proto-oncogene protein (Homo sapiens), sequence (P01106 whole entry, looked up): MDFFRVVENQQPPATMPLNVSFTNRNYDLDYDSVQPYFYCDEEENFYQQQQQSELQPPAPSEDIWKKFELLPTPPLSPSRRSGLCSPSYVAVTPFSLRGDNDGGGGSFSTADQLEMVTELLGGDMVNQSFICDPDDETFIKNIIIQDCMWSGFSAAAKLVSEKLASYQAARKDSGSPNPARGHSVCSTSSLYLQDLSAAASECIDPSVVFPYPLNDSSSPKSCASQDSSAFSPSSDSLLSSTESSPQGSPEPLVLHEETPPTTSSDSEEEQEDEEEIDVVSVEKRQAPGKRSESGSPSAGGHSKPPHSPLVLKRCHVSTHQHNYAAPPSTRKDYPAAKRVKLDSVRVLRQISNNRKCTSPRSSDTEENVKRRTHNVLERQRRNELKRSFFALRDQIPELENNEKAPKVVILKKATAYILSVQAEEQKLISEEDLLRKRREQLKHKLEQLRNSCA
Nuclear respiratory factor 1 (Homo sapiens), sequence (Q16656 whole entry, looked up): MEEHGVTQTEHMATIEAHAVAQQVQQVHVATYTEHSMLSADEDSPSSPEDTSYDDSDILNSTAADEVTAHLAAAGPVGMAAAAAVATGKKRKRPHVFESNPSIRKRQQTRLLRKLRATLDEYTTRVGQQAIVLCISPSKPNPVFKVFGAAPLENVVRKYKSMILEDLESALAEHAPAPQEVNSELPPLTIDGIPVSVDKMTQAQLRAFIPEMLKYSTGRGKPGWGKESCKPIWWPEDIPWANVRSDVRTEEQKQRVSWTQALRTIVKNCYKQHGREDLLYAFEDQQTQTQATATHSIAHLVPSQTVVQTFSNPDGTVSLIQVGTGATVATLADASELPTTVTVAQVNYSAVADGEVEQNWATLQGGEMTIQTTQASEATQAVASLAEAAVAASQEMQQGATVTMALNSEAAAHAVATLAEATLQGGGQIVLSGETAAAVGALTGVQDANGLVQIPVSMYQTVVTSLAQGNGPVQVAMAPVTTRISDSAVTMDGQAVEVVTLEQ
Heat shock factor protein 1 (Homo sapiens), sequence (Q00613 whole entry, looked up): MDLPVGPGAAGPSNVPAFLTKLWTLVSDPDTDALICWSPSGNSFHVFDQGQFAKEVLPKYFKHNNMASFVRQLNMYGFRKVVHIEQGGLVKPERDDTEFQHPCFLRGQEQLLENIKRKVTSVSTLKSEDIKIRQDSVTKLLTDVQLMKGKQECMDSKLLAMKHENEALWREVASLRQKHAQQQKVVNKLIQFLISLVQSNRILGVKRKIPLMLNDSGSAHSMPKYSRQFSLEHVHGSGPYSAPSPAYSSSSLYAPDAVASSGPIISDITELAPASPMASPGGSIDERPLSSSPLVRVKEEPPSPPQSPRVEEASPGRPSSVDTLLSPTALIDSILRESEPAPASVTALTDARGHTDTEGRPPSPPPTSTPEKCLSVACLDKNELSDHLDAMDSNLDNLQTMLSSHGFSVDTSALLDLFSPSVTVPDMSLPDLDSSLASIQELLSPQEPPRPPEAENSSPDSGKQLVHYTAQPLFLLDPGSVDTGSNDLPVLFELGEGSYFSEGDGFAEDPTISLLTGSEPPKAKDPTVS
Signal transducer and activator of transcription 3 (Homo sapiens), sequence (P40763 whole entry, looked up): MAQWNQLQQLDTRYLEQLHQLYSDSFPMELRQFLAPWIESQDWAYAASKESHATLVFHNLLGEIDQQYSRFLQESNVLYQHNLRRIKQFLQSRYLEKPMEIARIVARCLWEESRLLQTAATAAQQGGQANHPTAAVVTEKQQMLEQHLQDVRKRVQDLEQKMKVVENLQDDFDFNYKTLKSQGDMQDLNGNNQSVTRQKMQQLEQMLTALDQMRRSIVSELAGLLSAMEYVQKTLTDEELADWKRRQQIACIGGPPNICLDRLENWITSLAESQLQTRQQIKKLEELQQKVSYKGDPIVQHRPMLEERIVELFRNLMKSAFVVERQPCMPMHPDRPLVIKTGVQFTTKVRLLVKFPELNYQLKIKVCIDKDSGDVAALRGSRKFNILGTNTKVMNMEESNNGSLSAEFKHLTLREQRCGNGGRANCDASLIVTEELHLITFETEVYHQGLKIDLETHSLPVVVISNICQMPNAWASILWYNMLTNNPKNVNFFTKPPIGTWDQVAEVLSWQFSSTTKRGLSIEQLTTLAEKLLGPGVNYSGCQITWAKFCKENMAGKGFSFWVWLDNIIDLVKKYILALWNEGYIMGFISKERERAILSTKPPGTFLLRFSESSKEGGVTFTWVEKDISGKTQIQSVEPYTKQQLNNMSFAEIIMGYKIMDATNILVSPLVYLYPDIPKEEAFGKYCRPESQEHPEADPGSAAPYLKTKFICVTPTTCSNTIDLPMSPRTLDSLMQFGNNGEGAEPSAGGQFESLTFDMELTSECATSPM
X-box-binding protein 1 (Homo sapiens), sequence (P17861 whole entry, looked up): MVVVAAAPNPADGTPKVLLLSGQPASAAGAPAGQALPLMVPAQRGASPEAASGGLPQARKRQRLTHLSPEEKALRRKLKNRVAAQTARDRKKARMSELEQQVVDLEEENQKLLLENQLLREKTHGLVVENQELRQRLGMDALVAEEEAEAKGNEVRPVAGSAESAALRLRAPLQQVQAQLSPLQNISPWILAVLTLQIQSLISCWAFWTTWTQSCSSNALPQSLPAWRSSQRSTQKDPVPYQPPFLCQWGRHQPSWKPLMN
Transcriptional activator Myb (Homo sapiens), sequence (P10242 whole entry, looked up): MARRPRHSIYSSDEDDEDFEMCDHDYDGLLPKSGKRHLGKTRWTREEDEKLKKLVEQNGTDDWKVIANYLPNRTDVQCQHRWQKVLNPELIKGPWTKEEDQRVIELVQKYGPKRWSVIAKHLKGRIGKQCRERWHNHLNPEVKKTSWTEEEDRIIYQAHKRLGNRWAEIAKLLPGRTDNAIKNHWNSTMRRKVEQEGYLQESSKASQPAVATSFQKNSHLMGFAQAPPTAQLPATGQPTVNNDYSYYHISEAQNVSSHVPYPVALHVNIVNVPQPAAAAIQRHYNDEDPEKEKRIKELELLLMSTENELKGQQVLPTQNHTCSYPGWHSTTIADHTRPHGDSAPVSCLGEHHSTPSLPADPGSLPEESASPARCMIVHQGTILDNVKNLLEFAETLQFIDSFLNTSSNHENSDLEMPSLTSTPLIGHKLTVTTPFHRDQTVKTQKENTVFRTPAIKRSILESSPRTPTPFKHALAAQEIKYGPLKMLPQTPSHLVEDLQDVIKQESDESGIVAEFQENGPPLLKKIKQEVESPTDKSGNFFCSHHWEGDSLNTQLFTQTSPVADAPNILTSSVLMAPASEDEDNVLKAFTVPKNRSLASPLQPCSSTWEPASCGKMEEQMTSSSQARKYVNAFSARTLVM

In the case of `C[N+](C)(C)CC(=O)O`, the molecule was classed as inactive in assay [1], in assay [2], in assay [3], in assay [4], in [5] and in assay [6]. Further, the molecule was classed as inactive in assay [7], in assay [8], in [9], in assay [10], in assay [11] and in [12]. Also, the molecule was classed as inactive in [13], in assay [14], in assay [15], in assay [16] and in assay [17].
Regarding `O=S(=O)(O)OOS(=O)(=O)O`, the molecule was classed as inactive in assay [1], in [2], in assay [3], in assay [4], in assay [5] and in [6]. Moreover, the outcome in [7], in [9], in assay [10], in assay [11], in [18] and in assay [12] was inactive. In addition, the outcome in assay [13], in assay [14], in assay [15], in assay [19], in assay [16] and in assay [17] was inactive.
For the molecule `CC(C)C(=O)Cl`, the result in [1], in assay [2], in assay [4], in [5], in [7] and in assay [8] was inactive. For the same molecule, the call in assay [9], in [10], in assay [11], in assay [18], in [12] and in assay [13] was inactive. The molecule was called inactive in assay [14], in assay [15], in assay [19], in [16], in [17] and in assay [20].
For the molecule `C=CC(=O)OCCCCOC(=O)C=C`, the AC50 in assay [1] is 74 µM (active); in [9], 60.4 µM (active); in assay [18], 33.5 µM (active); in [19], 35.3 µM (active); in [16], 24.6 µM (active); in assay [17], 37.7 µM (active). Further, the concentration at half-maximal activity (AC50) in assay [20] was 163 µM (active). In addition, the call in assay [3], in assay [4], in assay [5], in assay [8], in assay [10] and in [11] was inactive. The molecule was called inactive in assay [12], in assay [13], in assay [14] and in assay [15].
Take `CCOP(=O)(OCC)Oc1ccc([N+](=O)[O-])cc1`: the call in assay [1], in assay [2], in assay [3], in [4], in assay [5] and in assay [6] was inactive. The call in [7], in assay [9], in [10], in assay [11], in [18] and in assay [12] was inactive. Also, the molecule was called inactive in [13], in assay [14], in assay [15], in assay [19], in assay [16] and in assay [17]. In addition, in [20], the molecule was classed as inactive.
`CN(C)CCC#N`: the molecule was called inactive in [1], in assay [3], in assay [4], in assay [5], in assay [6] and in assay [7]. Besides, the call in [8], in [9], in [10], in assay [11], in [18] and in assay [12] was inactive. Further, the call in assay [13], in assay [14], in assay [15], in assay [19], in assay [16] and in assay [17] was inactive. Also, the outcome in [20] was inactive.
`COC(=O)c1ccccc1S(=O)(=O)NC(=O)Nc1nc(C)cc(C)n1`: the call in assay [1], in [2], in assay [3], in assay [4], in assay [7] and in assay [8] was inactive. Further, the outcome in assay [9], in assay [10], in assay [11], in assay [18], in assay [12] and in assay [13] was inactive. In addition, the outcome in assay [14], in assay [15], in assay [19], in [16] and in assay [17] was inactive.

The AC50 is the midpoint of the concentration-response curve, whichever way the signal moves.
